Sampled rows, rich in hits. Any-hit rate of the full collection: about 1.2%.
UGM FP inh = M. tuberculosis UGM enzyme inhibitors, primary screen, biochemical, fluorescence polarization, single point. 320,000 compounds, 0.06% hits. purified UGM, fluorescence polarization probe displacement. inhibition, % at 10 µM. AID 504406, 2011; in the data active = inhibition above about 10%, passing the limit was not always enough
Rv3671c inh = Rv3671c serine protease inhibitors, primary screen, biochemical, fluorescence polarization, M. tuberculosis H37Rv. 320,000 compounds, 0.048% hits. P9WHR9. inhibition, % at 5.96 µM; in the data active = inhibition above about 38%;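 also: extracellular domain of Rv3671c used as enzyme; 0% = enzyme with DMSO and 100% = no enzyme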
Target sequence (P9WHR9 whole entry, looked up, the tested form may be a part): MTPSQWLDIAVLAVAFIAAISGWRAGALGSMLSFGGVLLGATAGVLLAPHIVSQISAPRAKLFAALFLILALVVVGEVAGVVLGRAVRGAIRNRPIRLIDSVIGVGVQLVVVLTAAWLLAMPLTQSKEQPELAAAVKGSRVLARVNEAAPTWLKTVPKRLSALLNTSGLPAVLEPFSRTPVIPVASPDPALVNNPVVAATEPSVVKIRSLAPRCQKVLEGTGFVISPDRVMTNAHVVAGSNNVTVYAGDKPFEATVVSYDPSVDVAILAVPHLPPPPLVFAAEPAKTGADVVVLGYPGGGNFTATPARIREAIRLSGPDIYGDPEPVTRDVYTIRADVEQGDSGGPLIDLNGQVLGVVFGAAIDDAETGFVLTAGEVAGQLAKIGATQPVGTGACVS
Mtb betalactam = beta-lactam sensitization of Mtb H37Rv, H37Rv; M. tuberculosis H37Rv growth with meropenem, percent inhibition; inhibition, % at 25 µM; 330,000 compounds, 0.27% hits; call rule not given here;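 also: growth measured after seven days incubation then overnight dye step; 0% = bacteria only wells and 100% = bacteria with antibiotic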
RecA splice inh = Mtb RecA intein splicing inhibitors, primary screen, biochemical, fluorescence, HTS; Protein RecA (Mycobacterium tuberculosis (strain ATCC 25618 / H37Rv)), P9WHJ3; cell-free RecA intein splicing; inhibition, % (test concentration not listed); 290,000 compounds, 0.75% hits; AID 2221, 2009; in the data active = inhibition above about 30%;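 also: 0% = vehicle wells and 100% = reference inhibitor control wells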
CCHFV vOTU inh = CCHFV vOTU protease inhibitors, primary screen, biochemical, Pep-AMC substrate, fluorescence | 370,000 compounds, 0.55% hits | Crimean-Congo hemorrhagic fever virus L polyprotein viral ovarian tumor (vOTU) protease … | AID 651958, 2012 | inhibition, % at 11.5 µM; in the data active = inhibition above about 30%; also: 0% = vehicle wells with enzyme and 100% = no enzyme wells
An asterisk follows results filed as active.

Screening CCOC(=S)SCC(=O)Nc1nc(-c2ccccc2)cs1 returned UGM FP inh 1, Rv3671c inh 1, Mtb betalactam 1, RecA splice inh 43* and CCHFV vOTU inh 4.
For CCOc1cc(OCC)cc(C(=O)N2CCC[C@@H]2C(=O)N2CCC[C@@H]2C(=O)NCc2cccc(OC)c2)c1 the results were CCHFV vOTU inh -5.
For CC(C)c1ccc(C(C)NCCS(=O)(=O)c2ccc(Br)cc2)cc1 (stereo unspecified) the results were UGM FP inh 1, Rv3671c inh -3, Mtb betalactam 91, RecA splice inh 5 and CCHFV vOTU inh 35*.
`Cc1onc(-c2ccccc2)c1-c1nc2cc(Cl)ccc2c(=O)o1` gave UGM FP inh 3, Rv3671c inh -6, Mtb betalactam -5, RecA splice inh 36* and CCHFV vOTU inh -7.
Cn1cc(/C=N/NC(=O)c2cc3cc(Br)ccc3o2)c2ccccc21 was read as UGM FP inh 3, Rv3671c inh -5, Mtb betalactam 1, RecA splice inh -35 and CCHFV vOTU inh 6.
Screening CC1CCN(c2ccc3c(c2)S(=O)(=O)c2cccc(C(=O)NCc4ccc(F)cc4)c2C3=O)CC1 returned UGM FP inh 7, Rv3671c inh -1, Mtb betalactam 6 and CCHFV vOTU inh 10.
`O=C1/C(=C/c2ccccc2F)SC(=S)N1CC(=O)N1CCCCC1c1cccnc1` (stereo unspecified) gave UGM FP inh -2, Rv3671c inh -8, Mtb betalactam 73, RecA splice inh 32* and CCHFV vOTU inh 17.
For COc1ccc(OC)c(NC(=O)c2nc(S(=O)(=O)Cc3ccccc3)ncc2Cl)c1 the results were UGM FP inh -1, Rv3671c inh -7, Mtb betalactam 76, RecA splice inh 28 and CCHFV vOTU inh 19.
Cc1ccc(C)c(N2CCN(C(=O)c3cc4ccccn4n3)CC2)c1 was read as UGM FP inh 27*, Rv3671c inh 4, Mtb betalactam 7 and RecA splice inh -9.
For CCN(CC)c1ccc(S(=O)(=O)N2CCOCC2)cc1NC(=O)CSc1nncn1C the results were UGM FP inh 1, Rv3671c inh -1, Mtb betalactam -6 and CCHFV vOTU inh 35*.
Cc1ccc(S(=O)(=O)NC(C)CCc2ccccc2)cc1 (stereo unspecified) was read as UGM FP inh -1, Rv3671c inh 7, Mtb betalactam -3, RecA splice inh 3 and CCHFV vOTU inh 31*.
Screening CC(=O)Nc1nonc1NC(C)=O returned UGM FP inh -1, Rv3671c inh 0, Mtb betalactam -2, RecA splice inh 1 and CCHFV vOTU inh -4.
`Oc1cc(O)c2c(c1)O[C@H](c1ccc(O)c(O)c1)[C@@H](O)C2` gave UGM FP inh 0, Rv3671c inh -1, Mtb betalactam 1, RecA splice inh 59* and CCHFV vOTU inh 1.
CCN(CC)C(=O)CC[C@@H]1CC[C@]2(CCCN(Cc3cccc4ccccc34)C2)O1 was read as CCHFV vOTU inh 1.
Screening O=S1(=O)c2c(cccc2N2CCSCC2)Oc2ccccc2CN1Cc1cn(Cc2cccc(C(F)(F)F)c2)nn1 returned CCHFV vOTU inh 2.
For CCCCCCOc1ccc(C(=O)n2cnc(N)n2)cc1 the results were UGM FP inh -5, Rv3671c inh 6, Mtb betalactam -3, RecA splice inh 54* and CCHFV vOTU inh -4.
Screening COc1ccc(CCC(=O)Nc2c(-c3ccc(N(C)C)cc3)[nH][nH]c2=O)cc1 returned CCHFV vOTU inh 109*.
`c1ccc(-c2nc(Sc3ncnc4c3cnn4-c3ccccc3)n[nH]2)cc1` gave UGM FP inh 4, Rv3671c inh 4, Mtb betalactam 93 and RecA splice inh 32*.
`N#CC1=C(N)Oc2c(c(=O)sc3ccccc23)C1c1ccncc1` (stereo unspecified) gave UGM FP inh 3, Rv3671c inh -6, Mtb betalactam 5, RecA splice inh 2 and CCHFV vOTU inh 2.
CCOc1ccc(-n2c(SCC(=O)Nc3ccc(S(=O)(=O)Nc4nccs4)cc3)nnc2-c2ccncc2)cc1 was read as CCHFV vOTU inh 1.
COCCCN1C(=O)[C@H](CC(=O)N2CCN(C(=O)C3CC3)CC2)[C@]2(C(=O)OC)CCCCC=C12 was read as CCHFV vOTU inh -6.
Cc1cc2c(c(=O)n1Cc1cccnc1)C(c1ccccc1)C(C#N)=C(N)O2 (stereo unspecified) was read as UGM FP inh 1, Rv3671c inh -1, Mtb betalactam -13, RecA splice inh -1 and CCHFV vOTU inh 9.
`COc1cccc2c(=O)cn[nH]c12` gave UGM FP inh 11*, Rv3671c inh -9, Mtb betalactam 1, RecA splice inh -6 and CCHFV vOTU inh -113.
For COC(=O)[C@]12C[C@H](CC(=O)N3CCC(c4ccccc4)CC3)C(=O)N(Cc3ccco3)C1=C[C@H](COCc1ccccc1)O[C@@H]2C the results were CCHFV vOTU inh 8.
For Cc1ccc(CN2CCCCC(NC(=O)c3ccc(F)cc3)C2=O)cc1 (stereo unspecified) the results were CCHFV vOTU inh -4.
For Cc1ccc(S(=O)(=O)N2CCN(C(=O)c3cccn3C)CC2)cc1 the results were CCHFV vOTU inh -8.
For O=C1NCN(c2ccccc2)C12CCN(CCCC(c1ccc(F)cc1)c1ccc(F)cc1)CC2 the results were UGM FP inh -3, Rv3671c inh -1, Mtb betalactam 100, RecA splice inh 38* and CCHFV vOTU inh 1.
`Cc1ccc(NC(=O)c2cc(-c3ccccc3)nn2-c2ccccc2)cc1` gave UGM FP inh -2, Rv3671c inh -9, Mtb betalactam 13, RecA splice inh 1 and CCHFV vOTU inh 1.
`O=C(Nc1ccc2nc(-c3ccco3)c(-c3ccco3)nc2c1)N1CCN(c2ccccn2)CC1` gave Rv3671c inh -9, Mtb betalactam 3, RecA splice inh -61 and CCHFV vOTU inh 30*.
CC1Oc2cc3c(-c4c(O)cc(O)c5c(O)c6c(cc45)OC(C)C(C)C6=O)c(O)cc(O)c3c(O)c2C(=O)C1C (stereo unspecified) was read as UGM FP inh 1, Rv3671c inh 40*, Mtb betalactam 6 and RecA splice inh 87*.
FC(F)(F)c1ccc(C2[C@H]3CN(Cc4cccnc4)[C@H](c4ccccc4)C34CC2(c2cccnc2)C4)cc1 (stereo partly specified) was read as UGM FP inh 2, Rv3671c inh -12, Mtb betalactam 98, RecA splice inh 40* and CCHFV vOTU inh 15.
COC(=O)[C@]12C[C@H](CC(=O)NCC34CC5CC(CC(C5)C3)C4)C(=O)N(Cc3ccco3)C1=C[C@H](C1CCCC1)O[C@@H]2C was read as CCHFV vOTU inh 6.
For Cc1ccccc1NC1=C(Cl)C(=O)OC1OC(=O)c1ccco1 (stereo unspecified) the results were UGM FP inh -2, Rv3671c inh 2, Mtb betalactam 0, RecA splice inh 43* and CCHFV vOTU inh -3.

Source: PubChem BioAssay
